This note sets out measurements from PubChem BioAssay.

Assay [1] is described as follows: parental HEK293 membrane potential modulation, confirmation, counter-screen for TRPC6 modulator project, cell-based (AID 488924;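 active = membrane potential signal moves up or down beyond 5 SD from buffer-only wells, on both duplicate plates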). Conditions: parental HEK293, membrane potential dye fluorescence; at 10 µM.
Assay [2] in a line: modulation of acetylcholine-evoked membrane potential, parental HEK293, confirmation, counter-screen for TRPC6 modulator project, cell-based, second counter-screen, membrane potential dye (AID 488926;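 active = membrane potential signal drops by more than 5 SD from the mean control signal, in both duplicate plates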;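 as to inhibition: plate controls were acetylcholine ECmax control wells for no effect and buffer only wells for full effect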). Conditions: parental HEK293, membrane potential dye fluorescence, at 10 µM, after compound, maximal acetylcholine stimulation; stronger effect = higher value.
For assay [3], the system named is Transient receptor potential cation channel subfamily C member 4 (mouse). As to the kind of experiment: TRPC4 modulation by TRPC6 hit compounds, confirmation, selectivity assay for TRPC6 modulator project, cell-based, HEK293 TRPC4/mu-opioid, membrane potential dye, mouse (AID 488927).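 As to percent change from control (negative = decrease, positive = increase): plate controls were assay buffer wells for no effect and DAMGO maximal-effect wells for full effect.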 Conditions: membrane potential fluorescence, at 10 µM.
In assay [4] the test system is TRPC4 (transient receptor potential cation channel C4), mouse. As to the kind of experiment: TRPC4 inhibition by TRPC6 hit compounds, confirmation, selectivity assay for TRPC6 modulator project, cell-based, second screen, HEK293 TRPC4/mu-opioid, membrane potential dye (AID 488928;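 active = drop in membrane potential signal beyond 5 SD of the control wells in both duplicate plates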;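 also: TRPC4 counter screen for TRPC6 hits run under conditions tuned for TRPC6 not TRPC4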). Conditions: membrane potential dye fluorescence, at 10 µM, stimulated with maximal-effect DAMGO; stronger effect = higher value.

Assay [5] concerns the target Short transient receptor potential channel 6 (Mus musculus) (UniProt Q61143). As to the kind of experiment: mouse TRPC6 channel inhibitors, confirmation, HEK293 cells, membrane potential dye, duplicate (AID 488960;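 active = fluorescence ratio falls more than 5 SD below the full-stimulation control mean, in both duplicate runs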;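 as to inhibition: integrated fluorescence ratio of peak minus minimum over baseline after agonist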). The following applies: ACh-evoked depolarization, at 10 µM; stronger effect = higher value.
Assay [6] shares this target. As to the kind of experiment: mouse TRPC6 channel activators, confirmation, HEK293 cells, membrane potential dye, duplicate (AID 488961;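 active = ratio signal rise beyond 5 SD above unstimulated control wells' mean, seen in both duplicate runs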;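 as to activation: plate controls were buffer EC0 wells for no effect and acetylcholine ECmax response for full effect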). The following applies: HEK293-TRPC6 membrane potential dye fluorescence, FDSS, at 10 µM; stronger effect = higher value.

The list shows a part of the results. A number with no mark means an inactive call. Activity calls are given as the source filed them.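 The calls were made as follows, unless noted: active = membrane potential signal moved up or down beyond 5 SD of buffer control wells, in both duplicate plates, actives on both sides; inactive = the rest.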

Chain of Short transient receptor potential channel 6 (Mus musculus) (Q61143 whole entry, looked up): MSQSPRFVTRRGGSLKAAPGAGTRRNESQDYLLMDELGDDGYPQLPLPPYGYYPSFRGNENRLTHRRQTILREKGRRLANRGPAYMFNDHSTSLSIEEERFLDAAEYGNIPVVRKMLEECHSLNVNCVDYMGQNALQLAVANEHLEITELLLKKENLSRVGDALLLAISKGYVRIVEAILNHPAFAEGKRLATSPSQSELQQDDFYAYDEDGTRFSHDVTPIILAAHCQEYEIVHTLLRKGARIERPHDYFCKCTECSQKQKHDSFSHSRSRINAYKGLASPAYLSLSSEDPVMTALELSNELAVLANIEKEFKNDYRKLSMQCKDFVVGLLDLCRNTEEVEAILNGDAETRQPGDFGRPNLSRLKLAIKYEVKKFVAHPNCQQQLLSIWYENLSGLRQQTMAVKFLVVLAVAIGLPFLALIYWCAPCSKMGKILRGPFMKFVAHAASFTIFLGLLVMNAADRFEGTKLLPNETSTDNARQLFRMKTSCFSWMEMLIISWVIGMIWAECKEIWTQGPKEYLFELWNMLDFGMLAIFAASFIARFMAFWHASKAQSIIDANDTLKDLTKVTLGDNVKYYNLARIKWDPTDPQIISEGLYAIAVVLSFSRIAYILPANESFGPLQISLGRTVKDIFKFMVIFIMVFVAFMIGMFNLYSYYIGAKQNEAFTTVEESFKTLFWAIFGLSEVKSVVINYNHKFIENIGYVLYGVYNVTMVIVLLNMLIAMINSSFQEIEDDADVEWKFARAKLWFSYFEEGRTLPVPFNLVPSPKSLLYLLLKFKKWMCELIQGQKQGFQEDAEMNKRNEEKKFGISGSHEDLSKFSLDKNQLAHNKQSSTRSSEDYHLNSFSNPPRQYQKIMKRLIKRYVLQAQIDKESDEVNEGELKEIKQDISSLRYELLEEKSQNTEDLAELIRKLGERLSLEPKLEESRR

For `O=C(CN1CCCCCC1)N1c2ccccc2Sc2ccc(C(F)(F)F)cc21`, the membrane potential signal change in assay [1] is 122% (active). Besides, the result in assay [2], in assay [4] and in assay [6] was inactive. Moreover, in assay [3], the percent change from control (negative = decrease, positive = increase) is 18.5% (active). Further, the inhibition in assay [5] was 46.5% (active).
As to `O=C1c2ccccc2C(=O)c2c1cccc2N1CCN(CCO)CC1`, the membrane potential signal change in assay [1] was -367% (active). Moreover, the inhibition in assay [2] is 64% (active); in assay [4], 60% (active); in assay [5], 78.5% (active). For the same compound, in assay [3], the percent change from control (negative = decrease, positive = increase) was -80.5% (active). For the same compound, the result in assay [6] was inactive.
With `CC(=O)c1cc(NC(=O)c2ccccc2)c(=O)oc1/C=C/N(C)C`, in assay [1], the membrane potential signal change is 868% (active). In addition, the inhibition was 196% (active) in assay [2] and 35.5% (active) in assay [4]. Also, the percent change from control (negative = decrease, positive = increase) in assay [3] is 43% (active). Also, the compound was called inactive in assay [5] and in assay [6].
Regarding `c1ccc(C2CNCc3c2ccc2ccccc32)cc1` (centres undefined), the outcome in assay [1], in assay [2], in assay [3] and in assay [6] was inactive. The inhibition was 81.5% (active) in assay [4] and 58% (active) in assay [5].
For `Cc1cc(C)c2nc3nc(C)cc(C)c3c(N)c2c1`, the outcome in assay [1], in assay [5] and in assay [6] was inactive. Moreover, the results for the inhibition in assay [2] and in assay [4] were 76.5% (active) and 48% (active), respectively. Besides, the percent change from control (negative = decrease, positive = increase) in assay [3] was -31% (active).
`CCCCN(C)CCCNC(=O)c1cc(-c2cccs2)nc2ccccc12`: the outcome in assay [1], in assay [2], in assay [5] and in assay [6] was inactive. Also, the percent change from control (negative = decrease, positive = increase) in assay [3] was -13% (active). Besides, the inhibition in assay [4] is 65.5% (active).
Take `CCc1ccc(OCC(=O)N(Cc2ccccc2)C2CCS(=O)(=O)C2)cc1` (centres undefined): the result in assay [1], in assay [2], in assay [4], in assay [5] and in assay [6] was inactive. In addition, the percent change from control (negative = decrease, positive = increase) in assay [3] is 8.5% (active).
`O=[N+]([O-])c1ccccc1Nc1ccc(O)cc1`: in assay [1], the membrane potential signal change is -186% (active). In addition, the result in assay [2], in assay [5] and in assay [6] was inactive. Moreover, the percent change from control (negative = decrease, positive = increase) in assay [3] was -32% (active). Moreover, in assay [4], the inhibition was 61.5% (active).
On to `Cc1nn(Cc2ccc(C(=O)N3N=C(C(F)F)CC3(O)C(F)F)cc2)c(C)c1[N+](=O)[O-]` (centres undefined), for which the outcome in assay [1], in assay [2], in assay [4], in assay [5] and in assay [6] was inactive. The percent change from control (negative = decrease, positive = increase) in assay [3] is -17.5% (active).
For `O=S(=O)(c1cccc(Cn2nnc(-c3ccc(F)cc3)n2)c1)N1CCOCC1`, the outcome in assay [1], in assay [2], in assay [3], in assay [4], in assay [5] and in assay [6] was inactive.
With `OCCC1CN(Cc2ccc3nsnc3c2)CCN1C1CCCCC1` (centres undefined), the membrane potential signal change in assay [1] is 109% (active). Moreover, the outcome in assay [2] and in assay [5] was inactive. In assay [3], the percent change from control (negative = decrease, positive = increase) was 18% (active). Further, the inhibition in assay [4] is 37% (active).
As to `CCC(C)(C)NC(=O)CN(C(=O)CCC(=O)Nc1nccs1)c1ccc2c(c1)OCO2`, the outcome in assay [1], in assay [2], in assay [3], in assay [4], in assay [5] and in assay [6] was inactive.
Turning to `COC(=O)c1ccccc1NC(=O)C1CCN(S(=O)(=O)c2cc(OC)ccc2OC)CC1`, the result in assay [1], in assay [2], in assay [4] and in assay [5] was inactive. The percent change from control (negative = decrease, positive = increase) in assay [3] is 13% (active).
Take `CC(=O)Nc1ccc(NC(=O)CN2CCCC(C)C2)c(Cl)c1` (centres undefined): the result in assay [1], in assay [2], in assay [3] and in assay [4] was inactive. In addition, in assay [5], the inhibition was 66% (active).
Regarding `COc1ccc(-c2nnc(NC(=O)CS(=O)(=O)c3ccc(Cl)cc3)o2)c(OC)c1`, the membrane potential signal change in assay [1] is 86% (active). Further, the result in assay [2], in assay [3], in assay [4] and in assay [5] was inactive. The activation in assay [6] was 46.5% (active).
`O=C(c1ccc(-n2cnnn2)cc1)N1CCN(C(c2ccccc2)c2ccccc2)CC1`: in assay [1], the membrane potential signal change is 251% (active). The inhibition in assay [2] is 71% (active); in assay [5], 44.5% (active). The percent change from control (negative = decrease, positive = increase) in assay [3] was 18.5% (active). Moreover, the outcome in assay [4] was inactive.
As for `Cc1ccc2c(c1)C1CN(C)CCC1N2C(=S)Nc1ccc(Cl)cc1Cl` (centres undefined), the outcome in assay [1], in assay [2], in assay [5] and in assay [6] was inactive. In addition, the percent change from control (negative = decrease, positive = increase) in assay [3] is -10% (active). The inhibition in assay [4] is 49.5% (active).
As to `CCCCN(CCCC)CC(O)Cn1c2ccccc2c(=O)c2ccccc21` (centres undefined), the outcome in assay [1], in assay [2] and in assay [3] was inactive. In addition, the figures for the inhibition in assay [4] and in assay [5] were 85.5% (active) and 69% (active), respectively.
For the compound `O=C(O)c1ccc(NC(=O)c2ccc(COc3ccc(Cl)cc3)o2)cc1`, the outcome in assay [1], in assay [2], in assay [3], in assay [4], in assay [5] and in assay [6] was inactive.
In the case of `Nc1ccc(C(=O)N2CCN(S(=O)(=O)c3ccc(Cl)cc3)CC2)cc1[N+](=O)[O-]`, the outcome in assay [1], in assay [2], in assay [3] and in assay [4] was inactive. In addition, in assay [5], the inhibition is 72.5% (active).
As to `Cc1nc(C(=O)NCc2ccccc2)sc1C1(C)CC(c2cccnc2)=NO1` (centres undefined), the outcome in assay [1], in assay [3] and in assay [4] was inactive. The inhibition was 97.5% (active) in assay [2] and 114% (active) in assay [5].
On to `CCC(C)NCCOCCOc1ccc(Br)cc1C` (centres undefined), for which, in assay [1], the membrane potential signal change was 94% (active). Further, the outcome in assay [2], in assay [4] and in assay [5] was inactive. Besides, the percent change from control (negative = decrease, positive = increase) in assay [3] is 21% (active).
Turning to `COc1cc(CNCCN(C)C)ccc1OCc1c(F)cccc1Cl`, the membrane potential signal change in assay [1] is 142% (active). Moreover, the outcome in assay [2] and in assay [5] was inactive. In assay [3], the percent change from control (negative = decrease, positive = increase) is 15.5% (active). The inhibition in assay [4] was 49% (active). For the same compound, the activation in assay [6] is 56% (active).
Turning to `Nc1c(C(=O)c2cccs2)sc2nsc(SCCN3CCCCC3)c12`, the membrane potential signal change in assay [1] is 238% (active). Moreover, the outcome in assay [2], in assay [4], in assay [5] and in assay [6] was inactive. Also, the percent change from control (negative = decrease, positive = increase) in assay [3] is 174% (active).
In the case of `Cc1cccc(-[n+]2c(-c3cccc(Br)c3)[nH]c3nc4ccccc4nc32)c1`, the result in assay [1], in assay [2], in assay [3], in assay [5] and in assay [6] was inactive. Further, the inhibition in assay [4] is 51% (active).
For `CN(C)c1cc(N)c2ccccc2n1` (tested in a mixture with another compound), the membrane potential signal change in assay [1] is -230% (active). Moreover, the result in assay [2] and in assay [6] was inactive. The percent change from control (negative = decrease, positive = increase) in assay [3] is -40.5% (active). The inhibition in assay [4] was 82% (active); in assay [5], 69.5% (active).
With `COc1ccccc1C(CNC(=O)c1cccc(NS(=O)(=O)c2ccc(Br)cc2)c1)N(C)C` (centres undefined), the outcome in assay [1], in assay [2], in assay [3] and in assay [6] was inactive. In addition, the inhibition was 32.5% (active) in assay [4] and 44% (active) in assay [5].
